Inconclusive results are not listed. Entries that show only a call come without a potency. The source made the active and inactive calls. The call rests on the fitted dose curve; in most records, active means well fitted curve in the direction sought with a large enough effect; inconclusive means small, poorly fitted or top-dose-only effect, or another doubt; inactive means no such curve, though single readings can be large; an effect the other way counts as inactive or inconclusive.
Key:
[1] = molecular target: Aldehyde dehydrogenase, mitochondrial (Homo sapiens) (UniProt P05091); assay: qHTS for Inhibitors of the Aldehyde Dehydrogenase Family (ALDH2) Primary screen (AID 2061308); further: nearly all actives have a fitted effect of over 55% in size
[2] = molecular target: Retinaldehyde dehydrogenase 3 (Homo sapiens) (UniProt P47895); assay: qHTS for Inhibitors of the Aldehyde Dehydrogenase Family (ALDH1A3) Primary screen (AID 2061315)

| Compound | Potency [1] | Potency [2] |
| --- | --- | --- |
| C/C=C(\C)[C@@H]1C(C)=C[C@@H]2[C@H]([C@@H]1/C=C/C=C/C(=O)O)[C@@H](C)CC[C@@H]2O | inactive | inactive |
| O=C(O)c1ccc2c(c1)C(=O)N([C@@H](Cc1ccc(O)cc1)C(=O)O)C2=O | inactive | inactive |
| N#Cc1ccc(-c2nc(NCc3ccc(-c4ccnc(C(F)(F)F)c4)cc3)c3ccccc3n2)cc1 | inactive | inactive |
| Cc1ccc(-c2cc(C(=O)Nc3ccncc3)c3ccccc3n2)cc1C | inactive | inactive |
| COc1ccc(OC)c(-c2nnc3n2N=C(c2ccc(OC)c(OC)c2)CS3)c1 | inactive | inactive |
| Cc1cc(C)nc(NC(=S)N2CCN(c3nc(C)cnc3C)CC2)c1 | inactive | inactive |
| CCC1CCCN(C(=O)CC(c2ccc3c(c2)OCO3)c2c(O)cc(OC)cc2OC)C1 (configuration not stated) | inactive | inactive |
| Fc1ccc(-c2noc(CCCCSc3nnc(-c4cccc5ccccc45)o3)n2)cc1 | inactive | inactive |
| Cc1noc(C)c1-c1ccc2ncnc(NCc3cc(F)cc(F)c3)c2c1 | inactive | inactive |
| Cc1nnc(-c2cnn(C)c2N)n1Cc1cncn1C | inactive | inactive |
| O=C(Cn1cc(CN(Cc2ccccc2)Cc2ccccc2)nn1)Nc1cc(C(F)(F)F)ccc1Cl | inactive | inactive |
| O=[S+]([O-])(c1ccc2c(c1)OCCO2)N1CCN([S+](=O)([O-])c2c(F)cc(F)cc2Br)CC1 | inactive | inactive |
| O=S(=O)(NCCCCCNS(=O)(=O)c1c(F)cccc1F)c1ccc2c(c1)OCCO2 | inactive | inactive |
| O=C(NCCc1nc2ccccc2n1CCOc1ccccc1F)C1CCCCC1 | inactive | inactive |
| Cc1cccc(C(=O)NC2CCN(C#N)CC2)c1 | inactive | inactive |
| CCn1c2ccccc2c2cc(Nc3ccnc(NCCCN4CCOCC4)n3)ccc21 | inactive | inactive |
| COc1cc2nc(N3CCN(C)CC3)nc(NCCN(C)C)c2cc1OC | inactive | inactive |
| CO[C@H]1/C=C/[C@@](C)(O)/C=C/C(=O)O[C@H](C)[C@@H](C)CC/C=C/1C | inactive | inactive |
| COC(=O)c1ccc(O)c2ncccc12 | inactive | inactive |
| Cc1cc2[nH]c3c(=O)n(Cc4ccccc4F)ncc3c2s1 | inactive | inactive |
| Cc1ccc(S(=O)(=O)Nc2ccc(C)cc2C(=O)Nc2nc(-c3ccccc3)cs2)cc1 | inactive | inactive |

| Compound | Potency [1] | Potency [2] |
| --- | --- | --- |
| O=C(OCC#CCSc1nnc(-c2cccc3ccccc23)o1)c1cccc2[nH]ccc12 | inactive | inactive |
| COc1ccccc1N1C(=O)c2ccccc2C1=O | inactive | inactive |
| CC(=O)Nc1sc2c(c1-c1ccccc1F)CCNC2 | inactive | inactive |
| CC(C)N1CCc2c(sc(NC(=O)C3CCCC3)c2-c2nc3ccccc3s2)C1 | inactive | inactive |
| Oc1ccc(CCc2ccccc2F)c2cccnc12 | inactive | inactive |
| Cc1cc(N[S+](=O)([O-])c2ccc(NC(=O)Cc3nc4ccc(Cl)cc4[nH]3)cc2)no1 | inactive | inactive |
| FC(F)(F)c1ccccc1-c1nc(NCc2ccc(-c3cccnc3)cc2)c2[nH]cnc2n1 | inactive | inactive |
| O=C(O)c1ccc2c(c1)C(=O)N([C@H](Cc1ccc3ccccc3c1)C(=O)O)C2=O | inactive | inactive |
| c1c[nH]c(CNc2ncnc3ccc(-c4ccc5c(c4)OCO5)cc23)n1 | inactive | inactive |
| C=CCOc1cc(Cl)ccc1C(=O)NCCN(CC)CC | inactive | inactive |
| CCOC(=O)Nc1sc2c(c1C(N)=O)CCCC2 | inactive | inactive |
| O=C(Nc1ccc(C(=O)Nc2nccs2)cc1)c1ccc2ccccc2c1 | inactive | inactive |
| CCN(CC)CCCn1c(-c2ccccc2)nc2c(N(CCOC)CCOC)nc(C)nc21 | inactive | inactive |
| CN(Cc1ccc(-c2ccccc2)cc1)c1nc(-c2ccccc2C(F)(F)F)nc2ccccc12 | inactive | inactive |
| CN1[C@@H]2CC[C@H]1CC(OC(=O)C(CO)c1ccccc1)C2 (some centres not stated) | inactive | inactive |
| Cc1ccc(OCCn2c(CCNC(=O)c3cccc(Br)c3)nc3ccccc32)cc1 | inactive | inactive |
| N#Cc1nc(NCC(F)F)c2ncn(-c3cc(F)cc(F)c3)c2n1 | inactive | inactive |
| Cn1cnc(CCNc2ncnc3ccc(-c4ccc5c(c4)OCO5)cc23)c1 | inactive | inactive |
| CN(C)c1ccc2nc(NC(=S)N3CCN(c4cccc(C(F)(F)F)c4)CC3)sc2c1 | inactive | inactive |
| Cc1ccc(-c2ccc(=O)n(CCNCCc3ccccc3)n2)cc1 | inactive | inactive |
| CC(C)=CCC[C@](C)(O[C@@H]1O[C@H](CO[C@@H]2O[C@@H](CO)[C@H](O)[C@H]2O)[C@@H](O)[C@H](O)[C@H]1O)[C@H]1CC[C@]2(C)[C@@H]1[C@H](O)C[C@@H]1[C@@]3(C)CC[C@H](O[C@@H]4O[C@H](CO)[C@@H](O)[C@H](O)[C@H]4O[C@@H]4O[C@H](CO)[C@@H](O)[C@H](O)[C@H]4O)C(C)(C)[C@@H]3CC[C@]12C | inactive | inactive |

| Compound | Potency [1] | Potency [2] |
| --- | --- | --- |
| CCCN(C)c1ncnc2ccc(-c3ccc4c(c3)OCO4)cc12 | inactive | inactive |
| CCc1cccc(CC)c1NC(=O)c1nn(C)c2c1CCc1cnc(Nc3ccc(C(=O)NC4CCN(C)CC4)cc3OC(F)(F)F)nc1-2 | inactive | inactive |
| O=C(O)c1ccc(O)c2ncc(-c3n[nH]nc3-c3ccccc3)cc12 | inactive | inactive |
| Cc1cccc(S(=O)(=O)N2CCN(S(=O)(=O)c3ccc4c(c3)OCCO4)CC2)c1 | inactive | inactive |
| C=C1C(=O)OC2/C=C(\COC(C)=O)CC/C=C(\C=O)CC(OC(=O)C(C)CC)C12 (configuration not stated) | inactive | inactive |
| CC12CCC3C1C(c1c(cc(O)c(C(=O)c4ccccc4)c1O)O2)C3(C)C (configuration not stated) | inactive | inactive |
| NC(=O)C1CCN(c2nc(-c3cccc(Br)c3)cs2)CC1 | inactive | inactive |
| FC(F)(F)c1ccccc1-c1nc(NCc2ccc(-c3ccc4ccccc4c3)cc2)c2ccccc2n1 | inactive | inactive |
| O=C(Oc1cccnc1)c1cccs1 | inactive | inactive |
| CN(Cc1cccs1)c1nc(-c2ccccc2C(F)(F)F)nc2ccccc12 | inactive | inactive |
| Cc1ccc(-c2ccc(=O)n(CC(=O)NCCCN(C)C)n2)cc1 | inactive | inactive |
| Cc1c([S+](=O)([O-])N2CCN([S+](=O)([O-])c3c(F)cccc3F)CC2)sc2ccc(Cl)cc12 | inactive | inactive |
| COc1ccc(C(=O)Oc2ccc(-c3nc4ccccc4[nH]3)cc2)cc1OC | inactive | inactive |
| Cc1cc(C)nc(NC(=S)N2CCN(c3ccc4nncn4c3)CC2)c1 | inactive | inactive |
| N#Cc1ccc(N[S+](=O)([O-])c2ccc(Nc3nc(-c4ccccc4)cs3)cc2)cc1 | inactive | inactive |
| Cc1cccc(C(=O)NCC(=O)OC(C(=O)Nc2cc(C(F)(F)F)ccc2Cl)c2ccccc2)c1 (configuration not stated) | inactive | inactive |
| CC(=O)Nc1ccc(S(=O)(=O)N2CCN(S(=O)(=O)c3c(F)cccc3F)CC2)cc1 | inactive | inactive |
| Cc1ccc(S(=O)(=O)Nc2cnccc2C(=O)Nc2nc(-c3ccncc3)cs2)cc1 | inactive | inactive |
| CCOC(=O)C1CCN(C(=O)C(C)(C)NC(=O)Nc2ccc(Cl)cc2Cl)CC1 | inactive | inactive |
| CC(C)CC(O)C(=O)Nc1cc(C(F)(F)F)ccc1Cl (configuration not stated) | inactive | inactive |
| CC(C)(C)NS(=O)(=O)c1cccc(-c2nnc(SCc3ccc(C(=O)O)cc3)n2-c2ccccc2)c1 | inactive | inactive |

| Compound | Potency [1] | Potency [2] |
| --- | --- | --- |
| CCOc1ccc(C(=O)Nc2ccc(-c3nc4ccccc4o3)cc2)cc1[N+](=O)[O-] | inactive | inactive |
| Cn1ccc2cc(-c3ccc4ncnc(NCc5cccs5)c4c3)ccc21 | inactive | inactive |
| COC(=O)c1ccc(O)c2ncc(NC3CCNCC3)cc12 | inactive | inactive |
| Cc1nc2ccccn2c1C(O)(c1ccccc1)c1ccccc1 | inactive | inactive |
| CCCCN(C)C(=O)Cn1nc(-c2ccccc2C)ccc1=O | inactive | inactive |
| COc1ccc(-c2nnc3n2N=C(c2c(OC)cccc2OC)CS3)c(OC)c1 | inactive | inactive |
| C(=C\c1cccs1)/c1cccnc1 | inactive | inactive |
| C[C@@H]1C[C@@H](O)[C@@]23CO[C@@H](O)[C@@H]2CCC[C@@H]3[C@@]12C[C@@H](c1ccoc1)OC2=O | inactive | inactive |
| C[C@@H]1O[C@@H](O[C@H]2[C@H](O[C@H]3CC[C@@]4(C)C(CC[C@]5(C)C4CC=C4[C@@H]6CC(C)(C)CC[C@]6(C(=O)O)CC[C@]45C)[C@]3(C)CO)OC[C@H](O)[C@@H]2O)[C@H](O)[C@H](O[C@@H]2OC[C@@H](O)[C@H](O)[C@H]2O)[C@H]1O (some centres not stated) | inactive | inactive |
| CC(C)(C)NS(=O)(=O)c1cccc(-c2nnc(SCC(=O)Nc3ccc(C(=O)O)cc3)n2-c2ccc(F)cc2)c1 | inactive | inactive |
| CC(=O)c1ccc(N2CCN(S(=O)(=O)c3ccc4c(c3)CCCC(=O)N4)CC2)cc1 | inactive | inactive |
| CCC/C=C\C=C/CCc1cc(O)c([C@@H]2O[C@H](CO)[C@@H](O)[C@H](O)[C@H]2O)c(O)c1C(=O)OC | inactive | inactive |
| Cc1nc(N2CCOCC2)c2nc(-c3ccccc3)n(CCCN3CCOCC3)c2n1 | inactive | inactive |
| O=C(c1ccccc1O)N(Cc1ccccc1)Cc1ccccc1 | inactive | inactive |
| C=CCNc1oc(C2CCCC2)nc1C#N | inactive | inactive |
| O=C(Nc1nnc(-c2ccco2)o1)c1ccc(Cl)cc1 | inactive | inactive |
| N#Cc1nc(NCCCCO)nc(Nc2ccccc2)n1 | inactive | inactive |
| Cc1ccsc1CNc1ncnc2ccc(-c3c(C)noc3C)cc12 | inactive | inactive |

Source: PubChem BioAssay (NCATS)
